Data reported in the supplement of paper PMC10849652.
Of roughly 8,800 targets only a part is listed; those with a hit were picked by preference. About 0.5% of all pairs of compound and target were hits. Unmarked numbers belong to inactive results.

Assays:
Assay in all cases: log2 fold change, soluble protein after heating vs DMSO (PISA); higher = thermal stabilisation; K562 lysate, 10 uM; active = over 0.2 and 3.5 SD of the protein, either way, in both replicates (recomputed)
lapatinib = compound: CS(=O)(=O)CCNCc1ccc(-c2ccc3ncnc(Nc4ccc(OCc5cccc(F)c5)c(Cl)c4)c3c2)o1 [lapatinib]
Summary of the method: (§1)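 Quantification was by TMTpro 16plex LC-MS/MS with equalised channel sums, applied to the supernatant after 21,000xg for 90 min. Samples were crude K562 extract at 1 mg/mL protein in PBS pH 7.4 with 1 mM MgCl2, treated with 10 μM compound for 30 min, heated for 3 min across 48°C-58°C, pooled and brought to 0.5% NP-40 at 4°C. Values are log-two fold changes in thermal stability relative to solvent controls, from duplicates.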

pictilisib = compound: CS(=O)(=O)N1CCN(Cc2cc3nc(-c4cccc5[nH]ncc45)nc(N4CCOCC4)c3s2)CC1 [pictilisib]
Summary of the method: as §1

crizotinib = compound: C[C@@H](Oc1cc(-c2cnn(C3CCNCC3)c2)cnc1N)c1c(Cl)ccc(F)c1Cl [crizotinib]
Summary of the method: as §1

[1] = compound: C[C@H](C1=CC=C(C=C1)C(=O)NC2=C3C=CNC3=NC=C2)N
Summary of the method: as §1

duvelisib = compound: C[C@H](Nc1ncnc2nc[nH]c12)c1cc2cccc(Cl)c2c(=O)n1-c1ccccc1 [duvelisib]
Summary of the method: as §1

gandotinib = compound: Cc1cc(Nc2cc(CN3CCOCC3)c3nc(C)c(Cc4ccc(Cl)cc4F)n3n2)n[nH]1 [gandotinib]
Summary of the method: as §1

tozasertib = compound: Cc1cc(Nc2cc(N3CCN(C)CC3)nc(Sc3ccc(NC(=O)C4CC4)cc3)n2)n[nH]1 [tozasertib]
Summary of the method: as §1

doramapimod = compound: Cc1ccc(-n2nc(C(C)(C)C)cc2NC(=O)Nc2ccc(OCCN3CCOCC3)c3ccccc23)cc1 [doramapimod]
Summary of the method: as §1

bafetinib = compound: Cc1ccc(NC(=O)c2ccc(CN3CC[C@H](N(C)C)C3)c(C(F)(F)F)c2)cc1Nc1nccc(-c2cncnc2)n1 [bafetinib]
Summary of the method: as §1

[2] = compound: Cc1cccc(CC(=O)N2CCc3c2ccc(-c2cn(C)c4ncnc(N)c24)c3F)n1
Summary of the method: as §1

UniProt P41219, sequence (P41219 whole entry, looked up): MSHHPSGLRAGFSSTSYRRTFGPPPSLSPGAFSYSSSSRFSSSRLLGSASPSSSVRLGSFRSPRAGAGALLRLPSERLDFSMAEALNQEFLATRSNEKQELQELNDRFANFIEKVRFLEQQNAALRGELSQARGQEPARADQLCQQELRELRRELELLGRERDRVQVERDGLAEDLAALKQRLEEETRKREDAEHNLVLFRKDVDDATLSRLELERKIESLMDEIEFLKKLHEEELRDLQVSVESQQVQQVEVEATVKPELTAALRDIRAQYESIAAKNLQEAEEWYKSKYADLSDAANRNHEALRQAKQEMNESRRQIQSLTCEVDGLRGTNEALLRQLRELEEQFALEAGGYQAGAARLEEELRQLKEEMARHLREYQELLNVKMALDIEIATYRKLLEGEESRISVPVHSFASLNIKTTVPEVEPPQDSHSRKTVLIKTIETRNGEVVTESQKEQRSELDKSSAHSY
UniProt Q93100, sequence (Q93100 whole entry, looked up): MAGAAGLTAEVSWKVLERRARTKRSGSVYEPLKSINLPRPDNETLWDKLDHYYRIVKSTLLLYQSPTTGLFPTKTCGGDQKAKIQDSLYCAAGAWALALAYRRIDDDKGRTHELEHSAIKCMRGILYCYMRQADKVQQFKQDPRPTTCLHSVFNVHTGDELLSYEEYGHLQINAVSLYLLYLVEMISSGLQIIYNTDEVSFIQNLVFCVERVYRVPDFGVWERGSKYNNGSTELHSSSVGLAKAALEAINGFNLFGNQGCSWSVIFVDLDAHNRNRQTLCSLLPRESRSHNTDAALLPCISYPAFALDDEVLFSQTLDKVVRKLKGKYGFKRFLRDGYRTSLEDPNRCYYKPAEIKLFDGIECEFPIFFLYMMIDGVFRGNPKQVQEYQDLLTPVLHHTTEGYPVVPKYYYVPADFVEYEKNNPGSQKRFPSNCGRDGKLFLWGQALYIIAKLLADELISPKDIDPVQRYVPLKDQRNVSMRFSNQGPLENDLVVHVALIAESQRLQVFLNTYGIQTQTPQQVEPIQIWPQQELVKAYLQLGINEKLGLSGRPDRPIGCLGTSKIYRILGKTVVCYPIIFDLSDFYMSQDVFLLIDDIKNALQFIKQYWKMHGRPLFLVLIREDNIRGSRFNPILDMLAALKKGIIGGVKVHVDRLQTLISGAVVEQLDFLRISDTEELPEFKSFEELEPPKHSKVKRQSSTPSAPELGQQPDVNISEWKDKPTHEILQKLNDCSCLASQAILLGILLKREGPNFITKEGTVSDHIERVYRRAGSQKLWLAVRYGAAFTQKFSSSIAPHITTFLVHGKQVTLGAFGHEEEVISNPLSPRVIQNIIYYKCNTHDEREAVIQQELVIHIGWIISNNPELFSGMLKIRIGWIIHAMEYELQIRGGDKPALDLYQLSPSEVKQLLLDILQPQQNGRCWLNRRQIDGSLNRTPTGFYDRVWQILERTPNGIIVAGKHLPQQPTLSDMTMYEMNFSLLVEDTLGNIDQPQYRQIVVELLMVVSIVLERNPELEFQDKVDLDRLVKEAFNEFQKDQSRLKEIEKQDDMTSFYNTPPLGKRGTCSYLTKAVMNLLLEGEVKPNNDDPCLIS
UniProt Q8N8N7, sequence (Q8N8N7 whole entry, looked up): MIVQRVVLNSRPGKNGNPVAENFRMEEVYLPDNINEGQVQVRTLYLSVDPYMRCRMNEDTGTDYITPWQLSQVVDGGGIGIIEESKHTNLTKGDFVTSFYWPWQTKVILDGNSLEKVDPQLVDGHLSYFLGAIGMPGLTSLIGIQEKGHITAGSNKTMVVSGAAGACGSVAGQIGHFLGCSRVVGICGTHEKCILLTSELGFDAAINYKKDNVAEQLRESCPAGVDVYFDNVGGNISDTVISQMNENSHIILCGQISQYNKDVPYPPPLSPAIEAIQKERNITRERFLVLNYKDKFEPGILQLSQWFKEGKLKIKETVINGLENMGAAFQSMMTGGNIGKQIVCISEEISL
UniProt Q96C36, sequence (Q96C36 whole entry, looked up): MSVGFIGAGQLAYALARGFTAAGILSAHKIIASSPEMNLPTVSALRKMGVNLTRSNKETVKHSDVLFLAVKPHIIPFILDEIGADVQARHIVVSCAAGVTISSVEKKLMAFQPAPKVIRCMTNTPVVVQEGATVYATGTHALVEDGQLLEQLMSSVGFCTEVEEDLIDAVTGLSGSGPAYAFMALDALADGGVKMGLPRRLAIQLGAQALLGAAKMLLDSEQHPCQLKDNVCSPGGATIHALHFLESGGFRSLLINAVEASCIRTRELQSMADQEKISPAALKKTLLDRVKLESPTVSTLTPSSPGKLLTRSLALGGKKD
UniProt Q9UNP9, sequence (Q9UNP9 whole entry, looked up): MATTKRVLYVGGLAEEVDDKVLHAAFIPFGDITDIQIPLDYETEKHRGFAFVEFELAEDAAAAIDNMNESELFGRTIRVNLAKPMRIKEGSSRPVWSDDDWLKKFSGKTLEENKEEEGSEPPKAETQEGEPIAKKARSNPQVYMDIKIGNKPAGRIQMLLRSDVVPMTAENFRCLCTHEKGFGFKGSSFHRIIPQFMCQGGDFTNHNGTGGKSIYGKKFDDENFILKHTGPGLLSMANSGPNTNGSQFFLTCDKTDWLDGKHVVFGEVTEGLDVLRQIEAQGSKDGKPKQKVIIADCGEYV
UniProt Q5JRX3, sequence (Q5JRX3 whole entry, looked up): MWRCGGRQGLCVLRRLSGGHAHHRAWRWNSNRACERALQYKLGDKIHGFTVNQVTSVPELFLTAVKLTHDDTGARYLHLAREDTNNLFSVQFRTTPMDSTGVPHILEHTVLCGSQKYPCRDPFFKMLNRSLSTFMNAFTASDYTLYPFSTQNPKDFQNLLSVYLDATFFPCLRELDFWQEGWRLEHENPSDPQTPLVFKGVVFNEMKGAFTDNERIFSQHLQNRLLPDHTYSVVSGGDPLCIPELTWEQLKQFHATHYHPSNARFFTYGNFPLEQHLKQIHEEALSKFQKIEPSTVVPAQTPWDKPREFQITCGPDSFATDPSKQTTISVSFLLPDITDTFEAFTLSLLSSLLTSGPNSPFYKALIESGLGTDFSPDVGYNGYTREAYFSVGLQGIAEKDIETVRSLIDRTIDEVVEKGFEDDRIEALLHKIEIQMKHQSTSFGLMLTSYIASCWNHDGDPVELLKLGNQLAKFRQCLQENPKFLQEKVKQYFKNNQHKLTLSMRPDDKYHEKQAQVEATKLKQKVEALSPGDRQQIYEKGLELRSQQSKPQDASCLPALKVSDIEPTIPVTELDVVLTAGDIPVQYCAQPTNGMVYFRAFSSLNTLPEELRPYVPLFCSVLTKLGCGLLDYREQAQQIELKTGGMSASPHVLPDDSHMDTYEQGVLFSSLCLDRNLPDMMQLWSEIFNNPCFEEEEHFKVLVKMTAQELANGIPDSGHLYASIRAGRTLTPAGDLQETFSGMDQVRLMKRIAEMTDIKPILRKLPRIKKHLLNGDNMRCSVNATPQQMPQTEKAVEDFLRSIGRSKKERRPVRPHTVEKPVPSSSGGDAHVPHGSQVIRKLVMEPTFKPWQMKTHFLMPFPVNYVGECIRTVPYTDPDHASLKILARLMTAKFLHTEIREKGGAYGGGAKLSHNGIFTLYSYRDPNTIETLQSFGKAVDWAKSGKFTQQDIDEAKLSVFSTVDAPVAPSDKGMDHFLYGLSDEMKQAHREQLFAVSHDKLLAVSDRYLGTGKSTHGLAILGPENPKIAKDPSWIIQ
UniProt Q15173, sequence (Q15173 whole entry, looked up): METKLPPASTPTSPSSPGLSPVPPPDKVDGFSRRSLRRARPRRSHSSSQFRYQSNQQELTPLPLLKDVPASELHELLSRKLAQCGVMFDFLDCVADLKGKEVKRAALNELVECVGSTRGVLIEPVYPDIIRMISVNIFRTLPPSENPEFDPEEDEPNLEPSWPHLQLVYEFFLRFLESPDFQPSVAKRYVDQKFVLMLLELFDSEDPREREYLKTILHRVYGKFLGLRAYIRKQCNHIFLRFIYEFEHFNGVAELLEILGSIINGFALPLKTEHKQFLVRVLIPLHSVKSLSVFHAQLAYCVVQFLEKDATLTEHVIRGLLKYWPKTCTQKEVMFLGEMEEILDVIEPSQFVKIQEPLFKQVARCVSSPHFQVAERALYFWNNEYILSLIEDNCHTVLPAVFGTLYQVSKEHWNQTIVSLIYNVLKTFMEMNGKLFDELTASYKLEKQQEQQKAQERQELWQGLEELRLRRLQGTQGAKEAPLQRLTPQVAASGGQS
UniProt P23219, sequence (P23219 whole entry, looked up): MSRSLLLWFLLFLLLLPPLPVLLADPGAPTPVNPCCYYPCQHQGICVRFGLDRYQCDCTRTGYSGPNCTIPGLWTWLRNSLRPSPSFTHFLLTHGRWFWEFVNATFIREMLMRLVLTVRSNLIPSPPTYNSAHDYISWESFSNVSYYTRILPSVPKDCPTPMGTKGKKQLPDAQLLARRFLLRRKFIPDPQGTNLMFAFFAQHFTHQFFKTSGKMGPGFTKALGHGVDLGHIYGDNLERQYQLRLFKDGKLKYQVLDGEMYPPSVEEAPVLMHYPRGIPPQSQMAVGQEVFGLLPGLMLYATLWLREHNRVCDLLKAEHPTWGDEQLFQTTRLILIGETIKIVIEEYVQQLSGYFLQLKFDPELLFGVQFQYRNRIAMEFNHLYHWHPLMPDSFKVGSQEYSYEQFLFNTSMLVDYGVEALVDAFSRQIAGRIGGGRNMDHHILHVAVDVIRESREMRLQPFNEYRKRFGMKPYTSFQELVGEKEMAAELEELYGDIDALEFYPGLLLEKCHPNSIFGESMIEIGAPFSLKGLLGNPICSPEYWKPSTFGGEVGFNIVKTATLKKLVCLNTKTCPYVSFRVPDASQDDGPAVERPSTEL
UniProt Q96PU8, sequence (Q96PU8 whole entry, looked up): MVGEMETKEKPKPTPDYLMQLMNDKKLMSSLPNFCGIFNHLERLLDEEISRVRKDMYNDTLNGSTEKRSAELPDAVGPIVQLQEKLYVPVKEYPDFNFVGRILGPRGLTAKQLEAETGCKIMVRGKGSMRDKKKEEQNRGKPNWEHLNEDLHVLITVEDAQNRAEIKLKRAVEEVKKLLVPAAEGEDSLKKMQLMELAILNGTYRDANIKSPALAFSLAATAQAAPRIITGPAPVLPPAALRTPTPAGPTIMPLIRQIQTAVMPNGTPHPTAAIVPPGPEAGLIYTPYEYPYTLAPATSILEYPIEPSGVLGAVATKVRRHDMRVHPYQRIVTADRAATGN

| Target | log2 fold change (lapatinib) | log2 fold change (pictilisib) | log2 fold change (crizotinib) | log2 fold change [1] | log2 fold change (duvelisib) | log2 fold change (gandotinib) | log2 fold change (tozasertib) | log2 fold change (doramapimod) | log2 fold change (bafetinib) | log2 fold change [2] |
| --- | --- | --- | --- | --- | --- | --- | --- | --- | --- | --- |
| PI4K2A (UniProt Q9BTU6) | -0.02 | -0.036 | 0.003 | -0.006 | 0.054 | -0.03 | -0.025 | -0.008 | 0.008 | 0.014 |
| PPIE (UniProt Q9UNP9) | 0.03 | 0 | -0.02 | -0.234 | 0.006 | 0.144 | 0.014 | 0.062 | 0.009 | 0.102 |
| PITRM1 isoform 2 (UniProt Q5JRX3) | -0.001 | -0.025 | 0.053 | 0.04 | 0.029 | 0.013 | 0.006 | -0.024 | -0.023 | -0.062 |
| QKI (UniProt Q96PU8) | -0.002 | 0.015 | 0.047 | -0.212 (active) | -0.017 | 0.163 | -0.021 | -0.043 | -0.056 | 0.155 |
| PUM1 isoform 3 (UniProt Q14671) | 0.004 | -0.036 | 0.067 | 0.021 | -0.003 | -0.151 | 0.01 | -0.315 (active) | -0.067 | -0.026 |
| PREP (UniProt P48147) | -0.024 | -0.013 | -0.016 | 0.009 | 0.043 | -0.042 | -0.012 | -0.001 | -0.004 | -0.01 |
| PICALM (UniProt H0YEH1) | 0.046 | 0.016 | -0.086 | -0.47 (active) | -0.075 | 0.238 | 0.152 | 0.274 | 0.018 | 0.335 (active) |
| PPIL2 (UniProt Q13356) | -0.034 | -0.014 | -0.037 | -0.011 | -0.047 | -0.019 | 0.047 | 0.043 | -0.022 | 0.054 |
| POLR2F (UniProt P61218) | 0.036 | -0.062 | -0.024 | 1.12 (active) | -0.018 | -0.166 | 0.156 | 0.025 | -0.076 | -0.189 |
| PELO (UniProt Q9BRX2) | 0.036 | 0.001 | -0.064 | 0.369 (active) | -0.039 | -0.202 | 0.022 | 0.019 | -0.054 | -0.175 |
| PTGES2 (UniProt Q9H7Z7) | 0.637 (active) | 0.153 | -0.052 | -0.013 | 0.029 | 0.236 | 0.329 | 0.341 | 0.176 | 0.009 |
| PHOSPHO2 (UniProt Q8TCD6) | -0.043 | 0.015 | -0.001 | -0.063 | -0.044 | -0.009 | -0.184 | -0.045 | -0.024 | -0.002 |
| PRPH isoform 2 (UniProt P41219) | 0.082 | 0.131 | 0.05 | 0.03 | 0.051 | -0.08 | 0.096 | -0.015 | 0.025 | 0.001 |
| PRKCSH (UniProt P14314) | -0.004 | -0.004 | 0.062 | 0.046 | 0.022 | -0.023 | 0.02 | -0.042 | 0.05 | -0.088 |
| PHKB isoform 3 (UniProt Q93100) | -0.042 | 0.025 | 0.026 | -0.126 | -0.025 | 0.127 | -0.021 | -0.061 | -0.012 | 0.027 |
| PKP3 isoform 2 (UniProt Q9Y446) | -0.007 | -0.004 | 0.043 | -0.024 | -0.048 | 0.04 | -0.039 | 0.08 | -0.085 | 0.027 |
| PPP2R5B (UniProt Q15173) | -0.089 | -0.064 | 0.075 | -0.017 | 0.021 | -0.168 | 0.04 | 0.005 | 0.054 | -0.036 |
| PPME1 isoform 4 (UniProt Q9Y570) | -0.014 | 0.009 | 0.005 | -0.014 | 0.002 | -0.002 | 0.048 | 0.026 | 0.052 | -0.006 |
| POLR2B (UniProt P30876) | 0.009 | -0.048 | -0.054 | -0.032 | 0.001 | -0.018 | -0.016 | 0.046 | -0.067 | 0.036 |
| PYCR2 (UniProt Q96C36) | -0.029 | -0.021 | 0.026 | 0.021 | -0.004 | 0.01 | 0.001 | -0.012 | 0.034 | -0.01 |
| PCBP2 (UniProt H3BRU6) | 0.116 | -0.021 | -0.04 | 0.044 | 0.028 | 0.01 | -0.112 | -0.119 | 0.079 | -0.041 |
| PRAME (UniProt P78395) | -0.012 | -0.008 | -0.08 | -0.015 | 0.005 | -0.037 | -0.013 | 0.007 | -0.062 | 0.056 |
| PRPF6 (UniProt O94906) | -0.008 | 0.009 | -0.06 | -0.023 | -0.023 | -0.08 | 0.023 | 0.064 | -0.056 | 0.031 |
| PDPK1 (UniProt O15530) | -0.04 | -0.051 | 0.03 | 0.262 | -0.039 | 0.092 | -0.029 | -0.012 | -0.021 | -0.211 |
| PTGR2 (UniProt Q8N8N7) | -0.003 | 0.014 | -0.029 | -0.04 | 0.02 | 0.01 | 0.04 | -0.04 | -0.003 | -0.004 |
| PIK3R1 (UniProt P27986) | 0.002 | 0.374 | -0.015 | 0.033 | 0.534 (active) | 0.171 | 0.039 | -0.02 | 0.007 | -0.011 |
| PTMA (UniProt P06454) | -0.059 | -0.014 | 0.08 | 0.505 (active) | 0.009 | -0.277 | 0.012 | -0.031 | 0.058 | -0.375 (active) |
| PRKACA (UniProt P17612) | -0.008 | -0.012 | 0.022 | -0.159 | -0.059 | 0.115 | -0.12 | -0.113 | -0.073 | 0.151 |
| PHACTR4 isoform 2 (UniProt Q8IZ21) | -0.015 | -0.014 | -0.005 | 0.764 (active) | 0 | -0.121 | -0.03 | -0.003 | 0.022 | -0.196 |
| PTGS1 isoform 6 (UniProt P23219) | 0.004 | -0.068 | 0.007 | -0.236 (active) | -0.001 | 0.109 | 0.029 | 0.036 | -0.079 | 0.093 |
